# Source: ChEMBL document CHEMBL4513216, “Probing the Open Global Health Chemical Diversity Library for Multistage-Active Starting Points for Next-Generation Antimalarials” (ACS Infect Dis, 2020)
# Hit rate of the full screen: of about 69,000 compounds, about 8,600 (12%) showed an effect of 50% or more. The sample as a whole holds a higher share of strong results than the screen did.
# Tested on: Plasmodium berghei
# Assay: Screen against P. berghei liver stage (PbLuc), transformed with Luciferase, at 10uM
# Assay type: functional, HepG2
# Details: tested at 10 uM
row,SMILES,INHIBITION
1,Cc1nc(-c2ccc(F)cc2)nc2c1CCN(C(=O)CN(C)C)CC2,37.9%
2,NC(=O)COc1ccc(CN2CC[C@@]3(O)CCCC[C@H]3C2)cc1Cl,16.8%
3,CC1(C)CC(C(=O)N2CCC3(CCC(=O)N(C4CC4)C3)CC2)CCO1 (stereo unspecified),53.3%
4,O=C(CN1CCOCC1CC(=O)c1ccco1)NCc1ccccn1 (stereo unspecified),54.3%
5,Cc1cc(NC(=O)CN2CCCC2c2noc(C(C)C)n2)n(C)n1 (stereo unspecified),6.81%
6,CC1=N[C@@]2(CC[C@@H]3CN(CC(C)C)C[C@@H]32)C(=O)N1CC(C)C,39.2%
7,O=c1cc(Cn2cncn2)nc2n1CCCN(Cc1ccoc1)C2,20.5%
8,O=C(CN1C[C@@H]2CC[C@H]1CN(Cc1ccccn1)C2)Nc1ccccc1,43.7%
9,CS(=O)(=O)NCC1CCCCN1C(=O)c1ccc(Br)s1 (stereo unspecified),-50.5%
10,COC(=O)CNC(=O)CCc1cc(Br)cs1,7.19%
11,Cc1cnc(CN(C)C2CCN(Cc3nccn3C)C2)o1 (stereo unspecified),13.3%
12,Cc1cccnc1NCCNc1cc(C(C)C)nc2ccnn12,43.9%
13,CC1CCN(CCNCc2cc(-c3ccccc3)cn3nnnc23)CC1,23.2%
14,Cc1nc(N2CCCC2)nc2c1CCN(Cc1ccco1)CC2,15.1%
15,CC(C)CNC(=O)Cn1ccc2ccccc21,25.7%
16,O=C(NCc1csc(-c2cnccn2)n1)c1cnn2c1CCCC2,8.7%
17,COc1cc2c(cc1CNC(Cc1cccs1)c1nccs1)OCO2 (stereo unspecified),20.07%
18,CC1N(CC2CC2)C(=O)COC12CCN(Cc1nccs1)CC2 (stereo unspecified),31.8%
19,O=C(NCc1cccc(N2CC=CC2)c1)NC1CC1,-37.7%
20,CC(C)N(C)Cc1cncc2c1CCN(C(=O)c1ccc[nH]1)C2,29%
21,CN(C)CCN1CCO[C@H]2CN(C(=O)N(C)C)C[C@H]21,33.4%
22,CC(C)c1nnc2n1CCN(C(=O)c1ccc(N(C)C)nn1)C2,4.71%
23,CC(C)CN1C[C@@H]2C[C@H](C(=O)NC3CCC3)[C@H](C1)O2,31.5%
24,COc1ccc2c(c1)C(C(=O)N(C)CCc1cnn(C)c1)CC(=O)N2 (stereo unspecified),82.3%
25,CCN1CCN(C(=O)NCc2ccccc2Cn2cncn2)CC1,32.7%
26,CCCNC(=O)c1cc2c(s1)CCN2c1ncccn1,4.98%

row,SMILES,INHIBITION
1,Cc1cccc2c1cnn2CCCNC(=O)c1ccnn1C,35%
2,Cc1cc2c(=O)n3c(nc2s1)CCN(Cc1c[nH]cn1)CC3,23.2%
3,Fc1ccc(-c2n[nH]cc2CNCCn2cccn2)cc1,77.6%
4,O=C(c1ccncc1)N1CCc2c(COCC3CC3)cncc2C1,-1.55%
5,Cc1cc(Cl)ccc1NCc1ccc(C(=O)N(C)C)[nH]1,3.03%
6,NC(=O)c1ccc2c(c1)nc1n2CCN(Cc2cccnc2)C1,54%
7,CCN1CC2(CC1=O)CN(C(C)=O)CCN(S(C)(=O)=O)C2 (stereo unspecified),26%
8,Cc1ccc(CNC(=O)C2CCNC(=O)C2)c(OCCC(C)C)c1 (stereo unspecified),58.4%
9,COc1ccc(OC)c(CNC2CCCc3nc(N(C)C)ncc32)c1 (stereo unspecified),37.6%
10,COc1ccccc1OC1CN(C(=O)Cc2c(C)nc(N)nc2C)C1,1.71%
11,Cc1ccc2cc(C(=O)N3CCCC3Cn3cccn3)[nH]c2c1 (stereo unspecified),-167%
12,CS(=O)(=O)c1ccc2c(c1)N(C(=O)Cc1ccc(F)cc1)CCC2,47.7%
13,COc1cnc(CSc2nnc(C)s2)cc1OCC(=O)NC(C)(C)C,-3.11%
14,O=c1cc(N2CCCCC2)cnn1C[C@H](O)CO,2.7%
15,COc1cc2nc(C)n(CC(=O)NCCN(C)C)c(=O)c2cc1OC,2.55%
16,CN(C(=O)CSc1ncc[nH]1)c1ccccc1,49.6%
17,Cc1cnn(CCNCC(O)c2ccc(S(C)(=O)=O)cc2)c1 (stereo unspecified),12.6%
18,CNS(=O)(=O)CCCN(C)Cc1cc(C)ccc1OC,59.1%
19,Cc1nn(C)c2c(NCCCn3cccn3)ncnc12,-43.4%
20,C1CC(N2C[C@@H]3COC[C@]3(COCC3CCOCC3)C2)C1,55.7%
21,CC(C)C(=O)N1CCN(Cc2csc(-c3ncccn3)n2)CC1,41.8%
22,O=c1[nH]c(-c2ccncc2)ncc1-c1ccnc(N2CCOCC2)n1,18.9%
23,CC(C)Cc1cc(CNC(=O)c2cccc3c2OCC3)no1,52.6%
24,COCc1cc(N(C)Cc2ccccn2)nc(C(C)(C)C)n1,27.7%
25,O=C(NCCc1nncn1C1CC1)c1cnn(Cc2ccccc2)c1,4.13%
